# Screening results (PubChem)
# A selection: hits, their analogues and other compounds. The true share with any hit is near 27%.
# CYP2C9 act: human CYP2C9 activators, primary screen, biochemical, luminescence; Cytochrome P450 2C9 (Homo sapiens), P11712; recombinant CYP2C9, luciferin-H conversion; stronger effect = higher value; factor 1 = untreated enzyme, 0 = blocked; activation factor at 5 µM; 1.4% of 96,000 active; AID 1024, 2008;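 active = activation factor of 2 or more for CYP2C9 at a 5 µM dose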
# CYP2C19 inh: blockers of cytochrome P450 2C19 activity – biochemical, luminescence, ADME assay, primary screen; CYP2C19 Supersomes, luciferin-H EGE luminescence, 30 min; inhibition, % at 5 µM; P33261; 21% of 96,000 active;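 active = CYP2C19 inhibition above a set limit at 5 µM in the primary screen, cut at about 50% in these data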
# Target sequence (P33261 whole entry, looked up): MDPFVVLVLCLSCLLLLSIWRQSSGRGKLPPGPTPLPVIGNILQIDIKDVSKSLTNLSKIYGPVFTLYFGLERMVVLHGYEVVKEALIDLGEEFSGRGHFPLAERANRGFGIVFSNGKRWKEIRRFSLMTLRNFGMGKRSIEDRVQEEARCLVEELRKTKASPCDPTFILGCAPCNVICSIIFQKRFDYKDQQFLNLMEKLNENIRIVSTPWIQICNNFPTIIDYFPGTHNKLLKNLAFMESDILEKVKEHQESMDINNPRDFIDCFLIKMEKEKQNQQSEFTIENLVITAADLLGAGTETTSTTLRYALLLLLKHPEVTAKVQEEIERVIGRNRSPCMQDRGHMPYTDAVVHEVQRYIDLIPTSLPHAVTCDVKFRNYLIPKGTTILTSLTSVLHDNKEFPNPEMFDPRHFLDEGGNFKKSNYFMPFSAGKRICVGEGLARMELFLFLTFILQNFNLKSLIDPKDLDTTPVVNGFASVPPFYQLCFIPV
# CYP2C19 activ: human CYP2C19 activators, primary screen, biochemical, luminescence. Cytochrome P450 2C19 (Homo sapiens), P33261. recombinant CYP2C19, luciferin-H EGE luminescence; stronger effect = higher value; 0 = fully inhibited enzyme, 1 = untreated enzyme. activation factor at 5 µM. 96,000 tested, under 10 active;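 active = activation factor of at least 2 at 5 µM in the primary screen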
# EphB4 ephrin blk: EphB4-ephrin-B2 interaction antagonists, primary screen, biochemical, TNYL-RAW peptide probe, fluorescence polarization | inhibition, % at 7 µM | Ephrin type-B receptor 4 (Homo sapiens), P54760 | EphB4 LBD / TNYL-RAW-Alexa532 peptide | 0.15% of 97,000 active;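 active = inhibition above the screen-wide mean inhibition plus 3 SD, cut at about 15% in these data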
# CYP2C9 inh: blockers of cytochrome P450 2C9 activity – biochemical, luminescence, ADME assay, primary screen | P11712 | CYP2C9 Supersomes, luciferin-H conversion | inhibition, % at 5 µM | 20% of 96,000 active;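 active = blocking of liver enzyme CYP2C9 beyond about 50% at 5 µM, limit read from the data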
# Hits are given with their value; - = inactive; . = not tested or not shown.
SMILES,CYP2C9 act,CYP2C19 inh,CYP2C19 activ,EphB4 ephrin blk,CYP2C9 inh
CCOc1ccc(Cc2nn[nH]n2)cc1,-,-,-,-,-
O=C(CCC1COc2ccccc2O1)Nc1cccnc1 (stereo not drawn),-,81,-,-,-
CC(=O)c1c(C)[nH]c(C(=O)N2CCCCCC2)c1C,-,-,-,-,-
CN(c1ccccc1)S(=O)(=O)c1cc(C(=O)N2CCN(c3ccccn3)CC2)ccc1Cl,-,73.1,-,-,99.4
CCCCNCc1cc(Cl)c(OCCC)c(OCC)c1,-,68,-,-,-
CC(C)Oc1ccc(C2c3c(oc4ccccc4c3=O)C(=O)N2CCCN2CCOCC2)cc1 (stereo not drawn),-,-,-,-,51
COc1cccc(-c2nn(C)c3sc(C(=O)NCc4ccc(C)o4)cc23)c1,-,-,-,.,54
CCOC(=O)c1sc(N)c(C#N)c1CSc1nc2ccc(C)cc2[nH]1,-,77,-,-,76
Cc1cccc2cc(C#N)c(N3CCN(C)CC3)nc12,-,-,-,-,-
c1cncc(Nc2nc(-c3cccnc3)cs2)c1,-,72,-,.,56
Cc1cc(C)nc(N2CCC(C(=O)NC3CCCCCC3)CC2)n1,.,.,.,-,.
O=S(=O)(c1ccc(Cl)s1)N1CCN(c2ncccn2)CC1,-,-,-,-,-
CCOc1ccc(-c2cc(CCCC(=O)NCc3cccnc3)no2)cc1,-,-,-,.,-
O=C(c1cnn2c(C(F)(F)F)cc(-c3ccc4c(c3)OCO4)nc12)N1CCCC1,-,-,-,-,-
O=C1CC(c2ccco2)CC(O)=C1C=NCCN1CCN(C2CC(=O)N(c3ccccc3)C2=O)CC1 (stereo not drawn),.,.,.,-,.
CCn1c(SCC(=O)N2CCN(c3ccc(F)cc3)CC2)nc2ccccc2c1=O,-,63,-,-,59
CCOC(=O)N1CCN(C(=O)c2cn(CCOC)c(=O)c3c2c2ccccc2n3C)CC1,-,-,-,-,-
COc1cccc(-c2nc(CS(=O)(=O)CC(=O)Nc3c(C)cccc3C)c(C)o2)c1,-,-,-,.,-
CCOc1c2ccc(C(=O)NCc3cc(C(F)(F)F)cc(C(F)(F)F)c3)cc2nn1C,-,-,-,-,-
Cc1ccc(C)c(CSc2nnc(-c3cccs3)n2Cc2ccco2)c1,-,52,-,-,-
Cc1nn(-c2ccccc2)c(C)c1/C=N\NS(=O)(=O)c1ccc(Cl)cc1,-,98.0,-,-,99.1
COc1cccc(/C(O)=C2\C(=O)C(=O)N(c3ccccn3)C2c2ccccc2OC)c1 (stereo not drawn),-,-,-,-,-
O=C(CCCn1c(=S)[nH]c2cc3c(cc2c1=O)OCO3)N1CCN(c2ccccc2F)CC1,-,-,-,-,-
COC(=O)C1=C(O)/C(=C\c2ccc(CNC(=O)C(=O)Nc3ccc(C)c(C)c3)o2)N=C1C,-,50,-,-,80
CCC(C)[C@H](NC(=O)NCc1cccs1)C(=O)O (stereo partly drawn),-,-,-,-,-
SMILES,CYP2C9 act,CYP2C19 inh,CYP2C19 activ,EphB4 ephrin blk,CYP2C9 inh
COC(=O)COc1cccc(NC(=O)c2ccccc2)c1,-,-,-,.,-
COc1cc(NC(=O)C2CC(c3cccc(OC)c3OC)=NO2)cc(OC)c1OC (stereo not drawn),-,61,-,-,-
CCOC(=O)N1CCN(C(=O)c2oc(=O)c3ccccc3c2-c2ccc(C)cc2)CC1,-,60.3,-,-,59.3
CCOC(=O)N1CCN(C(=O)c2oc3ccc(S(=O)(=O)N4CCCCCC4)cc3c2C)CC1,-,80,-,-,73
CCOc1ccccc1Nc1nc(-c2sc(NC(=O)c3ccco3)nc2C)cs1,-,-,-,-,58.6
CCCCCCn1c(NCC)nc2c1c(=O)n(C)c(=O)n2C,2.8,-,-,-,-
CC(Oc1ccc(Cl)cc1Cl)C(=O)NC1=NN(c2ccccc2)C(=O)C1 (stereo not drawn),-,-,-,-,52.7
COc1cc(CNc2ccccc2SC)ccc1O,-,86.8,-,-,-
CCCCOc1ccccc1NC(=O)CSc1nnnn1C(C)(C)C,-,56.1,-,-,73.5
